# Over roughly 33,000 sequences, “E-score (-0.5 to 0.5)” has its median near -0.041; the highest 2% begin near 0.37. The list comes from a sample in which the highest values are over-represented; it also holds similar and randomly drawn sequences.
# Biological target: T1, Ecm22 (UniProt Q05958)
# T1 sequence: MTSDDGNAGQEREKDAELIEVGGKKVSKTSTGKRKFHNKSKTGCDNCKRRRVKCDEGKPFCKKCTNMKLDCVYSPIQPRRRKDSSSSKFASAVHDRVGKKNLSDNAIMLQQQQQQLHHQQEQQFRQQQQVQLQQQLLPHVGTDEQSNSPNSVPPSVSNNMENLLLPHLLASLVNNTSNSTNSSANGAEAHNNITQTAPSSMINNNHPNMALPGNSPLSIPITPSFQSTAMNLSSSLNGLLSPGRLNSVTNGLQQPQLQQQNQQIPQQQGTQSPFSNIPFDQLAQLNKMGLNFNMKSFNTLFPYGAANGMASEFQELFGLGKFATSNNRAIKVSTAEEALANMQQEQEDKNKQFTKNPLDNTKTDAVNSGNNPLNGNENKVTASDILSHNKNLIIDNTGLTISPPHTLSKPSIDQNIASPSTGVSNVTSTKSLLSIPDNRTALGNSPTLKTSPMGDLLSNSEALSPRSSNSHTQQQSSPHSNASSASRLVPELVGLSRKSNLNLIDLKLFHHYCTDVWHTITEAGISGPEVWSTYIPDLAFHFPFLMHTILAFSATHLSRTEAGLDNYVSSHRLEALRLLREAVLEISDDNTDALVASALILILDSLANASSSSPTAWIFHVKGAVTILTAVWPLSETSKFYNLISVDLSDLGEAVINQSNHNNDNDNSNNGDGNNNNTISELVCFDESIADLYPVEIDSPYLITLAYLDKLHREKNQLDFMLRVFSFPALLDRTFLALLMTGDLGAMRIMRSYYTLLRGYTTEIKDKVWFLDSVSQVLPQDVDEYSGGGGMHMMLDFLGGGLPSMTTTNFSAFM
# Test: PBM E-score (8-mer binding enrichment) (E-score (-0.5 to 0.5)); higher = stronger / more preferred TF binding
# Settings: protein concentration: 200 nM; construct: GST-full length
# Summary of the method: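 GST-tagged yeast TFs (full-length or DNA-binding domain) were made by PURExpress in vitro transcription/translation and applied at about 100-200 nM to universal all-10-mer Agilent arrays. The arrays were made double-stranded by primer extension, on fresh or once-stripped slides. Bound protein was detected with fluorescent anti-GST, and scans were normalised with masliner. Each ungapped eight-base word, pooled with its reverse complement, received an E-score (modified Wilcoxon-Mann-Whitney statistic) from the Universal PBM Analysis Suite.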
row,Sequence,PBM E-score
1,AATCGTCC,0.0602
2,GGTCGTGA,-0.0346
3,CAATACGC,-0.0345
4,CAAAAGTA,-0.0653
5,GCTCGTTA,0.373
6,ACGTCGCG,0.162
7,CACTCGTA,0.458
8,ACGACTCT,0.308
9,CACGATTA,0.1
10,CGAACCCA,0.167
11,AATCCATT,0.0189
12,CGCAACGC,0.0974
13,ACACTCCT,-0.163
14,AACCCTTG,-0.0616
15,TATCGCCA,-0.0963
16,CGCCAGTC,0.014
17,AGCCATTA,0.18
18,CCTAACAC,0.0728
19,GAGCGAGC,0.354
20,GAGGGATC,-0.0216
21,AGAGAAGC,-0.0688
22,CGCGTTAC,0.159
23,AAAAACGG,0.13
24,GTTAGACA,-0.137
25,ATTCGTGA,-0.00041
26,AAATCCTG,0.015

row,Sequence,PBM E-score
1,CGGGTACA,0.157
2,AACCAATT,-0.233
3,GCCTGAAA,-0.139
4,CGTACTAC,0.382
5,CAATTGAC,-0.0565
6,AGTACGCG,0.197
7,CTGTCGTC,0.161
8,CGAGCAAC,0.168
9,CGTTCCGC,0.458
10,AAGCCGAG,0.0901
11,CATGTACA,-0.0676
12,CTTTCGCA,0.00706
13,AGTTCGTG,0.189
14,GTTTACGA,0.46
15,CTCCGTTA,0.0433
16,ACATTCGG,0.0251
17,AAGTATCA,-0.115
18,ACCCTCGA,-0.16
19,ACTATACG,0.463
20,CGACTGAG,0.0682
21,GTCTCGTA,0.461
22,AACGTTCA,0.0914
23,ACCGATAT,0.138
24,CCCGGCAC,-0.159
25,ACCCCCCA,-0.296
26,CATACGAG,0.481

row,Sequence,PBM E-score
1,CCCTCCAG,-0.206
2,AGACGACG,0.23
3,CCCTTCCC,-0.234
4,TCCTACGA,0.26
5,ACGGTACG,0.436
6,AGTTACGC,0.071
7,GGCGTAAC,-0.0339
8,GACCAGGC,-0.228
9,AGTATACG,0.433
10,GGAGCACA,-0.107
11,GGTTCGTA,0.443
12,GTGTACGA,0.481
13,TAGTCCAA,-0.157
14,GCCGTAGA,0.213
15,GGTATAGA,-0.0121
16,AGCAACAT,-0.112
17,CAAAACGA,0.278
18,AACCGGAG,-0.0216
19,ACGTACAG,0.186
20,CCATTTGC,-0.0821
21,AGTCCGAA,0.0505
22,TCCCCGGA,0.00406
23,ATAGTACC,0.00552
24,CCTAGAAG,-0.187
25,CGTCGTAC,0.486
26,ATCGTAAC,0.368

row,Sequence,PBM E-score
1,AGTCGTGC,-0.0872
2,CGATCTAA,0.0461
3,TATACGGA,0.439
4,GTTACACA,-0.0371
5,GCCGGTAC,0.129
6,GGTACACA,-0.126
7,GTATAAAA,0.335
8,AAGCCATA,-0.0528
9,AGTACGGC,0.339
10,ACTCGGTC,0.229
11,CGACGAGC,0.162
12,AAGGTACG,0.434
13,ACAAGCCG,-0.0164
14,CGCATACA,0.111
15,AAACTGTT,-0.124
16,CACGGACG,-0.0335
17,CTCGTAAA,0.475
18,TGGTACCA,-0.0735
19,ATGATACG,0.377
20,ACCGTCTG,-0.112
21,GCGTACAA,0.243
22,AATGTGCT,0.00418
23,CCTGTACG,0.4
24,GGCAACCA,-0.0847
25,AGGAGGTG,-0.298
26,AAAACGTA,0.164

row,Sequence,PBM E-score
1,AGCCTGTC,0.0499
2,CGTACACC,0.37
3,ACGAGTAA,0.396
4,AAGAGGTC,-0.207
5,AGTATATG,-0.0215
6,AGCGGGTA,0.107
7,ACGTACCA,0.306
8,CCGTACGA,0.445
9,CAGGGGAA,-0.0465
10,AATACGGC,0.268
11,AAACCACT,-0.153
12,CGGATTTC,0.0823
13,CCTCGTGA,0.201
14,ACCGTATC,0.346
15,AAAGGCTT,-0.177
16,GAGTCACA,0.0764
17,GCAGGGGC,-0.243
18,AACGTACG,0.378
19,CCGAGGAC,0.207
20,ATCGTTTC,0.365
21,CCTACAGC,-0.318
22,ACCGACGT,0.329
23,AAACGCTG,0.0348
24,GCACGAAC,0.222
25,CAGTTCCG,0.14
26,CACGACTC,0.0577

row,Sequence,PBM E-score
1,AGACGATG,0.00668
2,CGAAATCG,0.111
3,ACGTTCCG,0.259
4,CTGAACTA,-0.092
5,GTCGTTCA,0.448
6,CGCGGCTA,0.0813
7,GGAGTTGA,0.0109
8,GCGTACGA,0.448
9,AGGCTTTA,-0.133
10,AGATACGG,0.28
11,TCTTTACA,-0.132
12,CGTGCGTA,0.233
13,AAAACGAA,0.277
14,ACGCAGGA,0.108
15,GTACGACA,0.48
16,GGAAAATA,0.0993
17,CCGAGTTA,0.0641
18,CCGAGCTA,0.101
19,AGGTACGG,0.424
20,ACCACAAC,0.0744
21,TGGGACCA,-0.27
22,ATACGACC,0.473
23,AACGAGAA,0.424
24,AGTATGGA,-0.115
25,ATGTACGC,0.112
26,AAGGAACT,-0.0399

row,Sequence,PBM E-score
1,CCTAAACC,-0.00691
2,AAGTACGA,0.448
3,GAAATTGC,0.0049
4,AGCGACTA,0.161
5,GTCGTTTA,0.491
6,GAAACGCC,0.0403
7,ATCCTACC,-0.186
8,AATACCGG,-0.042
9,CACCAGCA,-0.028
10,TACGATAA,0.408
11,ATTCGTAG,0.325
12,ACCTTCGC,0.143
13,CATCAGCC,-0.121
14,CAACGATC,0.175
15,CTAACGAC,0.282
16,ACTCGTCA,0.0424
17,ACGAGAGC,0.399
18,ATAAACGA,0.484
19,ACGACAGC,0.319
20,ACTCGGAT,0.318
21,ACACGAGG,0.324
